# Measured values reported in PubChem BioAssay AID1159602 (The Scripps Research Institute Molecular Screening Center, 2016).
# Among all 22,000 compounds or so, about 220 (1%) were called active. The sample holds actives, similar compounds and a random draw of the others, so the mix is not that of the screen. Unmarked numbers belong to inactive results. Rule as the data show it: active = inhibition above about 35%; inactive = the rest.
# Target: Mitogen-activated protein kinase kinase kinase 5 (Homo sapiens) (UniProt Q99683)
# Test: ASK1 kinase inhibitors, primary screen, biochemical, AlphaScreen (AID 1159602);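 also: 0% = median of compound wells and 100% = no enzyme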
# Settings: AlphaScreen MKK6 phosphorylation by ASK1, luminescence; at 7.44 µM; active compounds read high
# Sequence of Mitogen-activated protein kinase kinase kinase 5 (Homo sapiens) (Q99683 whole entry, looked up): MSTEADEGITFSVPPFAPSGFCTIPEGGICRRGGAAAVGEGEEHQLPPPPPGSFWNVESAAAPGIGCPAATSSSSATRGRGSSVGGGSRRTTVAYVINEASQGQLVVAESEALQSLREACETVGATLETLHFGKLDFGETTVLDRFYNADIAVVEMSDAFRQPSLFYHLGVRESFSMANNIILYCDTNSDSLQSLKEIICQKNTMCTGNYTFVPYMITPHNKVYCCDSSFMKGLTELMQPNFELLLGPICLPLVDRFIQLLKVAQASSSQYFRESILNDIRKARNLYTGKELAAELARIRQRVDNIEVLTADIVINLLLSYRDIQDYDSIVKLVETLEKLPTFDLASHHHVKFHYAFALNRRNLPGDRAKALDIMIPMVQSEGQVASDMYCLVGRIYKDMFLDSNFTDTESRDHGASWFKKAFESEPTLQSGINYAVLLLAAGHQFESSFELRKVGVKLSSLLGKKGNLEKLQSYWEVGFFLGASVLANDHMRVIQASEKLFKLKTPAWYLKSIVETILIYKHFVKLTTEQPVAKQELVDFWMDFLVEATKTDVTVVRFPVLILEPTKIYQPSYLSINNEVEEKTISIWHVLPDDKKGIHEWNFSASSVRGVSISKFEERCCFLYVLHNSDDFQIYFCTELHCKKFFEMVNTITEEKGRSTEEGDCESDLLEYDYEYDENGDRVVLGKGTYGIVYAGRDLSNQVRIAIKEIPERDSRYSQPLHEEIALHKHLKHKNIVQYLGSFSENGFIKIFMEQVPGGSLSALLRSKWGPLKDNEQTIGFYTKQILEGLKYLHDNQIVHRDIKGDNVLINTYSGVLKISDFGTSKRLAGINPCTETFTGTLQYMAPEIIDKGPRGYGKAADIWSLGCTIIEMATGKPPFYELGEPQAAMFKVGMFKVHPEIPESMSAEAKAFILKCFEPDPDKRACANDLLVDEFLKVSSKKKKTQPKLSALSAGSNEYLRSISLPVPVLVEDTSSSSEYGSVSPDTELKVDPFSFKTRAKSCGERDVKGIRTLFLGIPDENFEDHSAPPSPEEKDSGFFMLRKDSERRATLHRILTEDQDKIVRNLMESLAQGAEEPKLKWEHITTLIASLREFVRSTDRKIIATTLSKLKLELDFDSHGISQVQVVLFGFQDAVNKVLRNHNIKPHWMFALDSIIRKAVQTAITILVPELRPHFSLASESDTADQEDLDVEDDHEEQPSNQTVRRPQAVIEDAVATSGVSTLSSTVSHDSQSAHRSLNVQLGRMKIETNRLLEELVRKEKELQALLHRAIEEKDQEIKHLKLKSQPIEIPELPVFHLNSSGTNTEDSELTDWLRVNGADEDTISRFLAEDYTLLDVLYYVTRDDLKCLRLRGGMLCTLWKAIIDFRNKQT
row,SMILES,inhibition
1,COc1cc(NC(=O)[C@H](N)c2ccc(F)cc2)c(F)cc1-c1cn[nH]c1,8.67%
2,Nc1cccc(-c2nc(NCCc3ccc(O)cc3)c3ncn(Cc4ccc(C(F)(F)F)cc4)c3n2)c1,3.28%
3,O=C(NC1CC1)c1ccc(-c2nc(C(=O)NCc3cccc(C(F)(F)F)c3)cs2)cc1,-7.56%
4,O=C(NC1CC1)c1ccc(-c2nc(NC3CCN(Cc4ccccc4)CC3)c3ncn(C4CCCCC4)c3n2)cc1,9.66%
5,Cc1cc(NCCO)nc(Nc2nccc3ccccc23)n1,-10.4%
6,c1ccc2[nH]c(CNc3ncnc4nc(Nc5ccncn5)[nH]c34)nc2c1,-8.27%
7,FC(F)(F)c1cccc(CNc2nc(N3CCN(c4ccccn4)CC3)nc3c2ncn3-c2ccsc2)c1,40.9% (active)
8,COc1cc(Nc2nc(N3CCc4ccccc4C3)nc3c2ncn3-c2ccsc2)cc(OC)c1OC,6.46%
9,CCN(CC)c1nc(Nc2cc(OC)c(OC)c(OC)c2)nc(Nc2nc3ccccc3n2C)n1,3.84%
10,CC(C)n1c(N2CCOCC2)nc2c(Nc3ccc(Oc4ccccc4)cc3)ncnc21,-3.94%
11,CC(C)n1cnc2c(NC3CCN(Cc4ccccc4)CC3)nc(-c3ccc(N4CCOCC4)nc3)nc21,11%
12,FC(F)(F)c1ccc(Cn2cnc3c(Nc4ccc(Oc5ccccc5)cc4)nc(N4CCOCC4)nc32)cc1,18%
13,O=C(NCCN1CCOCC1)c1ccc2nc(N3CCCC3CO)sc2c1 (stereo unspecified),3.28%
14,CC(=O)Nc1ccc(NC(=O)c2csc(-c3c(C)nn(C)c3C)n2)cc1,11%
15,COc1ccc(CCNc2ncnc3nc(-c4ccc(C(N)=O)cc4)[nH]c23)cc1,-0.94%
16,Cc1cc(NC2CCN(Cc3ccccc3)CC2)nc(Nc2ccccc2)n1,12.7%
17,COc1cc2nc(Nc3ncccn3)nc(Nc3cc(OC)c(OC)c(OC)c3)c2cc1OC,14.3%
18,O=C1CCCN1CCn1cnc2c(Nc3ccc(N4CCOCC4)cc3)nc(Nc3ccccc3)nc21,13.9%
19,COc1cc2nc(Nc3cccc(N(C)C)c3)nc(Nc3cc(OC)c(OC)c(OC)c3)c2cc1OC,36.7% (active)
20,CC(C)n1cnc2c(NC3CCN(Cc4ccccc4)CC3)nc(Nc3ccc(N4CCOCC4)cc3)nc21,45% (active)
21,COc1cc(Nc2nc(Nc3cccc(N(C)C)c3)nc3nc[nH]c23)cc(OC)c1OC,27%
22,COC(=O)c1cccc(-n2ncc3cc(Nc4ccccc4)ccc32)c1,-20.5%

row,SMILES,inhibition
1,c1ccc(CCCNc2nccc(Nc3ccncn3)n2)cc1,12.3%
2,COc1cc(Nc2nc(C)cc(N)n2)cc(OC)c1OC,-5.08%
3,Nc1cccc(-c2nc(NCc3nc4ccccc4[nH]3)c3ncn(Cc4ccc(C(F)(F)F)cc4)c3n2)c1,-18.3%
4,CCN(CC)c1nc(NCCc2ccc(O)cc2)nc(Nc2cc(OC)c(OC)c(OC)c2)n1,4.75%
5,CCN(CC)c1nc(NCc2nc3ccccc3[nH]2)nc(N2CCCC2CO)n1 (stereo unspecified),-6.32%
6,c1csc(-c2ccnc(Nc3ccc(N4CCOCC4)cc3)n2)c1,13.2%
7,COc1cc2nc(Cl)nc(NC3CC3)c2cc1OC,-7.49%
8,c1ccc(-n2cnc3c(NCCN4CCOCC4)nc(Nc4ccc(-n5ccnc5)cc4)nc32)cc1,5.99%
9,CC(C)n1c(Nc2ccccc2)nc2c(NCc3cccc(C(F)(F)F)c3)ncnc21,-21.3%
10,CN(C)c1cccc(Nc2nccc(Nc3ccccc3)n2)c1,13%
11,COc1ccc(CCNC(=O)c2cccc(-c3ccc(C(N)=O)cc3)n2)cc1,0.41%
12,Nc1nc(N2CCN(c3ccccn3)CC2)nc2c1ncn2-c1ccsc1,1.87%
13,O=C1CCCN1CCn1cnc2c(NC3CC3)nc(NCc3ccc4c(c3)OCO4)nc21,-15.8%
14,c1ccc(OCCNc2cc(-c3ccccc3)ncn2)cc1,-16.6%
15,COc1ccc(-c2cccc(C(=O)Nc3ccccc3)n2)cn1,-3.52%
16,c1ccc(N2CCN(c3nc(NCc4nc5ccccc5[nH]4)c4ncn(-c5ccsc5)c4n3)CC2)nc1,-8.09%
17,CCN(CC)C(=O)C1CCCN(c2nccc(NCc3nc4ccccc4[nH]3)n2)C1 (stereo unspecified),4.76%
18,c1ccc(CN2CCC(Nc3nc(-c4csc5ccccc45)nc4c3ncn4C3CCCCC3)CC2)cc1,-20.4%
19,c1ccc(-n2cnc(-c3ccnc(Nc4ccc(N5CCOCC5)cc4)c3)n2)cc1,9.1%
20,CC(C)c1nc2ccc(-c3cn[nH]c3)cc2c(=O)[nH]1,12.2%
21,CC(C)(C)OC(=O)N1CCC(CC(=O)Nc2ccnn2-c2cccc(C(=O)Nc3ccc(N4CCOCC4)cc3)c2)CC1,7.81%
22,Cc1noc(C)c1-c1nc(NC2CC2)c2ncn(-c3ccsc3)c2n1,-7.13%

row,SMILES,inhibition
1,Cc1noc(C)c1-c1cc(C(=O)NCc2cccc(C(F)(F)F)c2)ccn1,1.72%
2,Cc1cc(Nc2ccc3c(c2)OCO3)nc(Nc2cccc(N(C)C)c2)n1,62.2% (active)
3,O=C(NCC(O)c1ccc(Br)cc1)c1cn(-c2cccc3c(=O)[nH]ccc23)nn1 (stereo unspecified),13.4%
4,CCCNc1cc(NC2CCN(Cc3ccccc3)CC2)nc(N)n1,6.95%
5,CN(C)CCCNC(=O)c1ccc2c(c1)CC(c1nc3ccc(-c4ccnc(N)n4)cc3[nH]1)CO2 (stereo unspecified),12.4%
6,CCNc1nc(C(=O)NCc2ccccc2)cs1,-2.48%
7,O=C([C@@H](O)CSc1ccc(Br)cc1)N1CCC(Nc2ccc3[nH]ncc3c2)CC1,-0.23%
8,NC(=O)c1ccc(-c2ncc(C(=O)NCCOc3ccccc3)s2)cc1,-1.66%
9,Oc1ccc(CCNc2nc(Nc3ccccn3)nc3nc[nH]c23)cc1,-9.99%
10,CCCNc1nc(-c2ccc(C(=O)N3CCN(C)CC3)cc2)nc2c1ncn2C(C)C,-4.93%
11,c1ccc2c(c1)OCC(c1cnc3ccc(-c4cn[nH]c4)cc3n1)O2 (stereo unspecified),14.4%
12,c1nc(NC2CC2)c2[nH]c(N3CCN(Cc4ccc5c(c4)OCO5)CC3)nc2n1,-10.7%
13,CC(=O)Nc1ccc(Nc2ncnc3c2nc(NCCN2CCOCC2)n3C(C)C)cc1,-3.14%
14,COc1cc(Nc2cc(C(=O)NCc3ccccc3)ccn2)cc(OC)c1OC,2.85%
15,CC(C)[C@@H](O)C(=O)N1CCC[C@@H]1C(=O)Nc1ccc2[nH]ncc2c1,4.14%
16,c1ccc(CN2CCC(Nc3nc(Nc4ccc(N5CCOCC5)cc4)c4ncn(C5CCCCC5)c4n3)CC2)cc1,22.4%
17,CCCNC(=O)c1csc(Nc2nc3ccccc3n2C)n1,-7.28%
18,O=C(Cc1cccc(Br)c1)Nc1cnn(-c2cccc(C(=O)Nc3ccc(N4CCOCC4)cc3)c2)c1,-2.11%
19,CC(C)n1cnc2c(Nc3ccc(N4CCOCC4)cc3)nc(Nc3ccncc3)nc21,4.78%
20,COc1ccc(-c2cc(C(=O)Nc3ccc(N4CCOCC4)cc3)ccn2)cc1,11.5%
21,Nc1nc(NCc2cccc(C(F)(F)F)c2)cc(NCc2ccc3c(c2)OCO3)n1,-4.13%
22,c1ccc(OCCNc2cc(NCc3ccc4c(c3)OCO4)ncn2)cc1,11.6%

row,SMILES,inhibition
1,CN1CCN(c2ccc(-c3cc(Nc4ccc(N5CCOCC5)cc4)nc(N)n3)cc2)CC1,17.6%
2,Fc1cnc(Nc2ccc(N3CCNCC3)cc2)cc1-n1cnc(Nc2ccccc2)n1,56.6% (active)
3,Cc1ccccc1-c1cscc1Nc1cnn(-c2cccc(C(=O)Nc3ccc(N4CCOCC4)cc3)c2)c1,37.8% (active)
4,Nc1cccc(-c2ccc(C(=O)NCc3nc4ccccc4[nH]3)s2)c1,7.11%
5,O=C(NCc1cccc(C(F)(F)F)c1)c1csc(NCc2ccc3c(c2)OCO3)n1,8.66%
6,c1ccc(CNc2nc(Nc3cccnc3)nc3c2ncn3-c2ccccc2)cc1,8.4%
7,NC(=O)c1cccc(N2CCCC2CO)n1 (stereo unspecified),1.37%
8,CCCN1CCN(c2c(Cl)cccc2NC(=O)Nc2ccc(Br)cc2)CC1,-17.3%
9,CNC(=O)c1cc(F)ccc1Nc1cc(Nc2ccc3c(c2)CCC(=O)N3)ncc1C(F)(F)F,2.41%
10,O=C1CCCN1CCn1cnc2c(NCc3cccc(C(F)(F)F)c3)nc(N3CCN(Cc4ccc5c(c4)OCO5)CC3)nc21,15.8%
11,O=C1CCCN1CCCNc1nccc(NC2CCN(Cc3ccccc3)CC2)n1,-6.87%
12,COc1cc2nc(NCc3ccc4c(c3)OCO4)nc(Nc3ccc(NC(C)=O)cc3)c2cc1OC,18.8%
13,CCCNc1nc(N2CCCC(C(=O)N(CC)CC)C2)nc2c1ncn2Cc1ccc(C(F)(F)F)cc1 (stereo unspecified),15.8%
14,CC(C)n1cnc2c(NCc3ccccc3)nc(NC3CCC(O)CC3)nc21 (stereo unspecified),-16.8%
15,Nc1nc(Nc2ccc(-n3ccnc3)cc2)cc(NC2CCN(Cc3ccccc3)CC2)n1,18.2%
16,c1nc(Nc2ccc(N3CCOCC3)cc2)cc(N2CCOCC2)n1,3.52%
17,Cc1nn(C)c(C)c1-c1nc(NCCc2ccc(O)cc2)c2ncn(CCN3CCCC3=O)c2n1,-10.9%
18,Cc1cnc(Nc2ccc(N3CCOCC3)cc2)nc1NCc1cccc(C(F)(F)F)c1,41.4% (active)
19,CCCNc1nc(-c2cccc(C(C)=O)c2)ncc1C,-6.63%
20,CCNc1nc(NCCOc2ccccc2)c2ncn(Cc3ccc(C(F)(F)F)cc3)c2n1,-5.64%
